Results published in PubChem BioAssay AID1159580 (chemical genetic matrix, 2015).
Among all 5,500 compounds or so, about 2,000 (36%) were called active. Roughly 18% stayed inconclusive and do not appear here. No stated cut-off is given here; in the data, active means normalized growth mostly below about 0.91 (no sharp cut-off); inconclusive means no clear call, values can overlap the other calls; inactive means mostly above about 0.92. The list shows a part of the results.

Assay: chemical genetic growth profiling, strain panel (AID 1159580);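 further: tested at 20 µM; growth read once vehicle control cultures reached saturation at 30 °C; 1 = growth at the plate median or of vehicle wells; lower values mean less growth of the strain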
Conditions: S. cerevisiae deletion strains, growth OD
[1] = locus YHR030C, strain SLT2, active compounds read low
[2] = locus YHR079C, strain IRE1, active compounds read low
[3] = locus YJL095W, strain BCK1, active compounds read low
[4] = locus YJR066W, strain TOR1, active compounds read low
[5] = locus YLR113W, strain HOG1, active compounds read low
[6] = locus YNL183C, strain NPR1, active compounds read low
[7] = locus YOR231W, strain MKK1, active compounds read low
[8] = locus YPL256C, strain CLN2, active compounds read low

Measured: normalized growth

CC1(O)CC2C(CC1O)C2(C)C (stereo unspecified)
inactive: locus YAL021C, strain ccr4, active compounds read low 0.988 | locus YAL026C, strain drs2, active compounds read low 1 | locus YAL030W, strain snc1, active compounds read low 0.99 | locus YBL061C, strain skt5, active compounds read low 0.988 | locus YBR009C, strain hhf1, active compounds read low 1.04 | locus YBR023C, strain chs3, active compounds read low 0.999 | locus YBR171W, strain sec66, active compounds read low 0.998 | locus YBR231C, strain swc5, active compounds read low 0.993 | locus YBR279W, strain paf1, active compounds read low 0.995 | locus YCL011C, strain gbp2, active compounds read low 1 | locus YCL016C, strain dcc1, active compounds read low 1.01 | locus YCL069W, strain vba3, active compounds read low 1 | locus YCR088W, strain abp1, active compounds read low 0.997 | locus YDL005C, strain med2, active compounds read low 0.995 | locus YDL040C, strain nat1, active compounds read low 0.999 | locus YDR001C, strain nth1, active compounds read low 1.01 | locus YDR069C, strain doa4, active compounds read low 1.02 | locus YDR137W, strain rgp1, active compounds read low 1 | locus YDR159W, strain sac3, active compounds read low 1 | locus YDR195W, strain ref2 0.988 | locus YDR297W, strain sur2, active compounds read low 1.01 | locus YDR334W, strain swr1, active compounds read low 1 | locus YDR335W, strain msn5, active compounds read low 1 | locus YDR392W, strain spt3, active compounds read low 1 | locus YEL003W, strain gim4, active compounds read low 1.01 | locus YEL037C, strain rad23, active compounds read low 1 | locus YEL061C, strain CIN8 (second series), active compounds read low 0.999 | locus YER015W, strain faa2, active compounds read low 0.995 | locus YER016W, strain bim1, active compounds read low 0.998 | locus YER111C, strain swi4, active compounds read low 0.989 | locus YER155C, strain BEM2 (second series), active compounds read low 1 | locus YFR010W, strain ubp6, active compounds read low 0.997 | locus YGL167C, strain pmr1, active compounds read low 1.01 | locus YGL173C, strain kem1, active compounds read low 0.999 | locus YGL227W, strain vid30, active compounds read low 0.99 | locus YGL240W, strain doc1, active compounds read low 1.01 | locus YGL253W, strain hxk2, active compounds read low 1 | locus YHR013C, strain ard1, active compounds read low 1 | locus YHR027C, strain rpn1, active compounds read low 0.995 | [1] 1.04 | [2] 1.03 | locus YHR142W, strain chs7, active compounds read low 1.01 | locus YJL092W, strain hpr5, active compounds read low 1 | locus YJL095W, strain BCK1 (second series), active compounds read low 0.996 | [3] 0.993 | locus YJL115W, strain asf1, active compounds read low 0.996 | locus YJL129C, strain trk1, active compounds read low 1 | locus YJL154C, strain vps35, active compounds read low 0.994 | locus YJL164C, strain tpk1, active compounds read low 0.998 | locus YJL166W, strain qcr8, active compounds read low 1 | locus YJL187C, strain SWE1, active compounds read low 0.995 | [4] 0.989 | locus YKL160W, strain elf1, active compounds read low 0.994 | locus YKR026C, strain gcn3, active compounds read low 0.994 | locus YKR091W, strain srl3, active compounds read low 1 | locus YLL001W, strain dnm1, active compounds read low 1 | locus YLL026W, active compounds read low 0.998 | locus YLL041C, strain sdh2, active compounds read low 0.991 | locus YLR027C, strain aat2, active compounds read low 1 | [5] 0.976 | locus YLR221C, strain rsa3, active compounds read low 0.999 | locus YLR258W, strain gsy2, active compounds read low 0.982 | locus YLR262C, strain YPT6 (second series), active compounds read low 1.02 | locus YLR320W, strain mms22, active compounds read low 0.994 | locus YLR342W, strain FKS1, active compounds read low 1 | locus YLR357W, strain rsc2, active compounds read low 0.969 | locus YLR370C, strain arc18, active compounds read low 1.01 | locus YLR384C, strain iki3, active compounds read low 0.971 | locus YML120C, strain ndi1, active compounds read low 1 | locus YMR058W, strain fet3, active compounds read low 0.999 | locus YMR125W, strain sto1, active compounds read low 0.988 | locus YMR129W, active compounds read low 0.995 | locus YMR205C, strain PFK2, active compounds read low 0.998 | locus YMR231W, strain pep5, active compounds read low 1.01 | locus YNL071W, strain lat1, active compounds read low 1 | [6] 0.935 | locus YNL209W, strain ssb2, active compounds read low 1.01 | locus YNL248C, strain rpa49, active compounds read low 1 | locus YNL322C, strain KRE1 (second series), active compounds read low 0.981 | locus YNR049C, strain mso1, active compounds read low 0.985 | locus YOR001W, strain rrp6, active compounds read low 1.01 | locus YOR070C, strain gyp1, active compounds read low 0.997 | locus YOR080W, strain dia2, active compounds read low 1 | locus YOR083W, strain WHI5, active compounds read low 0.999 | locus YOR106W, strain vam3, active compounds read low 0.992 | [7] 1.03 | locus YOR265W, strain rbl2, active compounds read low 1.01 | locus YOR270C, strain vph1, active compounds read low 1.03 | locus YOR290C, strain snf2, active compounds read low 1.01 | locus YPL051W, strain arl3, active compounds read low 1 | locus YPL078C, strain atp4, active compounds read low 0.999 | locus YPL106C, strain sse1, active compounds read low 1.01 | locus YPL240C, strain hsp82, active compounds read low 0.998 | [8] 1.02

CCOC(=O)C1C(c2c(F)cccc2Cl)C(C(=O)OCC)C(O)(C(F)(F)F)NC1(O)C(F)(F)F (stereo unspecified)
inactive: locus YAR019C, strain CDC15, active compounds read low 0.984 | locus YBL105C, strain PKC1, active compounds read low 0.988 | locus YBR135W, strain CKS1, active compounds read low 0.994 | locus YBR136W, strain MEC1, active compounds read low 0.979 | locus YBR160W, strain CDC28, active compounds read low 0.993 | locus YDL017W, strain CDC7, active compounds read low 0.99 | locus YDL028C, strain MPS1, active compounds read low 0.993 | locus YDL101C, strain DUN1, active compounds read low 0.983 | locus YDL108W, strain KIN28, active compounds read low 0.994 | locus YDL132W, strain cdc53, active compounds read low 0.993 | locus YDL214C, strain PRR2, active compounds read low 0.986 | locus YDR052C, strain DBF4, active compounds read low 0.99 | locus YDR054C, strain cdc34, active compounds read low 0.985 | locus YDR226W, strain ADK1, active compounds read low 0.992 | locus YDR477W, strain SNF1, active compounds read low 0.998 | locus YER123W, strain YCK3, active compounds read low 0.966 | locus YER133W, strain GLC7, active compounds read low 0.988 | locus YFL009W, strain cdc4, active compounds read low 0.991 | locus YFL029C, strain CAK1, active compounds read low 0.981 | locus YFR003C, strain YPI1, active compounds read low 0.992 | locus YFR019W, strain FAB1, active compounds read low 0.942 | locus YFR028C, strain CDC14, active compounds read low 0.991 | locus YGR040W, strain KSS1, active compounds read low 0.994 | locus YGR052W, strain FMP48, active compounds read low 1.05 | locus YGR092W, strain DBF2, active compounds read low 1 | [1] 0.964 | [2] 0.971 | locus YHR082C, strain KSP1, active compounds read low 0.994 | locus YHR205W, strain SCH9, active compounds read low 0.965 | locus YIL147C, strain SLN1, active compounds read low 0.987 | [3] 0.982 | locus YJL128C, strain PBS2, active compounds read low 0.965 | locus YJL157C, strain FAR1, active compounds read low 0.994 | locus YJR016C, strain ILV3, active compounds read low 0.996 | locus YJR066W, strain TOR1 (second series), active compounds read low 0.951 | [4] 0.969 | locus YKL048C, strain ELM1, active compounds read low 0.988 | locus YKL067W, strain YNK1, active compounds read low 0.987 | locus YKL101W, strain HSL1, active compounds read low 0.989 | locus YKL193C, strain SDS22, active compounds read low 0.99 | locus YKL203C, strain TOR2, active compounds read low 1.06 | [5] 0.926 | locus YLR133W, strain CKI1, active compounds read low 0.985 | locus YLR403W, strain SFP1, active compounds read low 0.986 | locus YML070W, strain DAK1, active compounds read low 0.987 | locus YMR001C, strain CDC5, active compounds read low 0.99 | locus YMR205C, strain PFK2 (second series), active compounds read low 0.997 | locus YMR277W, strain FCP1, active compounds read low 0.991 | locus YNL006W, strain LST8, active compounds read low 0.996 | locus YNL020C, strain ARK1, active compounds read low 0.994 | locus YNL161W, strain CBK1, active compounds read low 0.991 | [6] 0.977 | locus YNL207W, strain RIO2, active compounds read low 0.992 | locus YNL222W, strain SSU72, active compounds read low 0.996 | locus YNL307C, strain MCK1 (second series), active compounds read low 0.986 | locus YOL078W, strain AVO1, active compounds read low 0.998 | locus YOL136C, strain PFK27, active compounds read low 0.979 | locus YOR061W, strain CKA2, active compounds read low 0.996 | locus YOR119C, strain RIO1, active compounds read low 1.03 | [7] 1 | locus YOR329C, strain SCD5, active compounds read low 0.986 | locus YPL031C, strain PHO85, active compounds read low 0.99 | locus YPL153C, strain RAD53, active compounds read low 0.992 | locus YPL204W, strain HRR25, active compounds read low 0.984 | locus YPL209C, strain IPL1, active compounds read low 0.988 | [8] 0.935 | locus YPR025C, strain CCL1, active compounds read low 0.986 | locus YPR106W, strain ISR1, active compounds read low 0.991 | locus YPR111W, strain DBF20, active compounds read low 0.984 | strain NNK1, active compounds read low 0.987 | strain TSCII, active compounds read low 0.995

CN1CC[C@@]2(C)c3cc(O)ccc3N(C)C12 (stereo partly specified)
inactive: locus YAL040C, strain CLN3, active compounds read low 0.971 | locus YCL061C, strain MRC1 (second series), active compounds read low 0.995 | locus YDR150W, strain NUM1, active compounds read low 0.977 | locus YDR363W, strain ESC2, active compounds read low 1.02 | locus YER002W, strain NOP16, active compounds read low 0.998 | locus YGR078C, strain PAC10, active compounds read low 0.982 | locus YGR229C, strain SMI1, active compounds read low 1.03 | locus YJR075W, strain HOC1, active compounds read low 1.01 | locus YMR263W, strain SAP30, active compounds read low 0.993 | locus YMR307W, strain GAS1, active compounds read low 1.02 | locus YNL153C, strain GIM3, active compounds read low 0.941 | locus YNL175C, strain NOP13, active compounds read low 0.989 | locus YNL197C, strain WHI3, active compounds read low 0.969 | locus YNL224C, strain SQS1, active compounds read low 1.02 | locus YOR083W, strain WHI5 (second series), active compounds read low 0.975 | locus YPL055C, strain LGE1, active compounds read low 0.985
